Source: PubChem BioAssay (several laboratories)
The list is not random: actives were taken first. Their share in the collection is about 2.1%.
Sa RN4220 lethal – kills Staphylococcus aureus RN4220 | S. aureus RN4220 growth, OD600, 16 h | inhibition, % (test concentration not listed) | 0.33% of 330,000 active | AID 1259311; in the data active = inhibition above about 85%
ugtP null kill – compounds lethal to S. aureus RN4220 ugtP deletion mutant. OD600 growth, 16 h. 0.54% of 330,000 active. AID 1259309. growth inhibition, % (test concentration not listed); in the data active = growth inhibition above about 68%
PfHsp40 rescue – restores yeast growth despite PfHsp40 toxicity; growth rescue, % at 12.5 µM; AID 504582; S. cerevisiae expressing PfHsp40, growth rescue, ATP luminescence; 0.68% of 340,000 active; in the data active = growth rescue above about 28%, passing the limit was not always enough; inconclusive = no clear call, values can overlap the other calls;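 note: yeast W303a lacking pdr1 and pdr3 grown in galactose medium; growth measured after three days at 30 °C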
CCHF vOTU inh-1 – CCHFV vOTU protease inhibition; Pep-AMC fluorescence; inhibition, % at 11.5 µM; 0.55% of 370,000 active; AID 651958
PrP UTR inh – suppresses PrP 5' UTR mRNA reporter expression; AID 488862; 0.35% of 340,000 active; inhibition, % (no concentration beside the values); cell-based PrP 5' UTR mRNA reporter, plate reader; in the data active = inhibition above about 52%
PrPC TRFRET – reduces human prion protein on the cell surface. 0.43% of 370,000 active. AID 720596. inhibition, % at 13.8 µM. P04156. cell surface PrPC, TR-FRET read-out; in the data active = inhibition above about 24%
CCHF vOTU inh-2 – confirmation of CCHF virus vOTU protease inhibitors | 17% of 1,900 active | inhibition, % at 11.5 µM | shares compounds with CCHF vOTU inh-1 | Recombinant CCHFV vOTU, Pep-AMC fluorescence | AID 686976
Hits are given with their value; i = inactive; ? = inconclusive; nt = no result shown; ! = not confirmed by another sample. Cut-off read from the data, not from the text of the source, unless noted: active = inhibition above about 30%; inactive = the rest.

SMILES	Sa RN4220 lethal	ugtP null kill	PfHsp40 rescue	CCHF vOTU inh-1	PrP UTR inh	PrPC TRFRET	CCHF vOTU inh-2
N#CCCn1cc(C=N/N=C2\NC(=O)C(CC(=O)O)S2)c(-c2ccc(F)cc2)n1 (stereo not drawn)	i	i	nt	nt	nt	nt	nt
CC(=O)Nc1cc(C(C)(C)C)c(O)c(C(C)(C)C)c1	i	i	i	i	i	i	nt
CCCCCc1ccc(-c2ccc(/C=C/C(=O)O)cc2)nc1	i	i	i	i	i	i	nt
COC(=O)[C@]12C[C@H](CC(=O)NCCCCc3ccccc3)C(=O)N(CCC3=CCCCC3)C1=C[C@H](C(C)C)O[C@@H]2C1CC1	nt	nt	nt	36.8	nt	i	i
CCOC(=O)C1=CCC(c2cc3ccc(OC)cc3n2C(=O)OC(C)(C)C)NC1 (stereo not drawn)	nt	nt	nt	34.4	nt	i	i
CC(Oc1ccc(Cl)cc1Cl)C(=O)Nc1ncccn1 (stereo not drawn)	i	i	i	i	i	i	nt
Cc1ccccc1-c1cc(=O)c2c(O)cccc2o1	i	i	i	34.9	i	i	i
Oc1ccc(NC(=S)N=Nc2c(O)[nH]c3ccc(Br)cc23)cc1	i	i	i	i	i	i	nt
COc1cc(C=NNC(=O)C2CCN(CC(O)COCc3ccccc3)CC2)cc(OC)c1OC (stereo not drawn)	i	i	nt	nt	nt	nt	nt
CCCCNC(=O)c1nc(C2CCN(S(=O)(=O)c3csc(C(=O)O)c3)CC2)oc1-c1ccccc1	nt	nt	nt	30	nt	i	i
COC(=O)C1=C(c2ccc(-c3ccccc3)c(F)c2)CC2CCC1N2C(=O)NC1CC1 (stereo not drawn)	i	i	nt	nt	nt	nt	nt
CSc1ccc(/C=C(/NC(=O)c2ccco2)C(=O)N2CCOCC2)cc1	i	i	i	30.0	i	i	i
Cc1cccc(C)c1OCC(=O)NN=Cc1ccc2c(c1)OCO2	i	i	nt	nt	nt	nt	nt
Cc1ccc(S(=O)(=O)Nc2nc3c(s2)C(=O)CC(C)(C)C3)cc1	i	i	i	30	i	i	i
CCOC(=O)[C@]12CCC=C1N(Cc1ccco1)C(=O)[C@H](CC(=O)NCc1cccs1)C2	nt	nt	nt	33	nt	i	i
COC(=O)C1CC1C(NC(=O)OCc1ccccc1)c1ccccc1 (stereo not drawn)	i	i	nt	nt	nt	nt	nt
CC(=O)c1c(O)n(-c2cccc(Cl)c2)c(=O)[nH]c1=O (tested in a mixture with another compound)	i	i	i	i	i	i	nt
O=C(CSc1nnc(-c2ccncc2)o1)Nc1cc(F)ccc1F	i	i	i	i	i	i	nt
CCOc1ccccc1NC(=O)c1ccccc1NC(=O)c1ccco1	i	i	i	i	i	i	nt
COc1ccc(CNc2ccc3cn[nH]c3c2)c(OC)c1OC	i	i	i	40	i	i	i
CCCCCCCCN1C(=O)[C@@H](CC(=O)NCCCCc2ccccc2)C[C@@]2(C(=O)OC)C1=C[C@H](COCc1ccccc1)O[C@@H]2C	nt	nt	nt	i	nt	i	nt
CCOc1cc(C(=O)Nc2ccc(S(=O)(=O)Nc3nnc(CC)s3)cc2)cc(OCC)c1OCC	i	i	i	38	i	i	i
Cc1cc(C)c(C#N)c(N2CCN(C(=O)C3COc4ccccc4O3)CC2)n1 (stereo not drawn)	i	i	i	48	i	i	i
COc1ccc(C2C=C3CN(C(=O)OC(C)(C)C)S(=O)(=O)C3CC2OC(=O)c2ccc(C(F)(F)F)cc2)cc1 (stereo not drawn)	i	i	nt	nt	nt	nt	nt
CC(O)(c1ccc(F)c(F)c1)c1nc(/C=C/c2ccc(C(F)(F)F)cc2)cs1 (stereo not drawn)	nt	nt	nt	33	nt	i	i
SMILES	Sa RN4220 lethal	ugtP null kill	PfHsp40 rescue	CCHF vOTU inh-1	PrP UTR inh	PrPC TRFRET	CCHF vOTU inh-2
CCCC(=Nc1ccc(N)cc1)C1=C(O)C(C(=O)OC)C(C)(C)CC1=O (stereo not drawn)	i	i	i	103	i	i	i
CCCCn1c(N)c(N(CC(C)C)C(=O)CSc2nn(-c3ccc(F)cc3)c(=S)s2)c(=O)[nH]c1=O	i	i	i	38	i	i	i
COc1ccc(NS(=O)(=O)c2cc(NC(=O)c3ccc(=O)[nH]n3)ccc2C)cc1	i	i	i	31	i	i	i
COc1ccc(NC(=S)NNc2ccc(S(=O)(=O)Nc3ccccc3C(=O)O)cc2[N+](=O)[O-])cc1	i	i	i	33	i	i	i
COc1ccc(CC(C)=NNC(=S)Nc2ccc(C(C)C)cc2)cc1	i	i	nt	nt	nt	nt	nt
COc1cc2c(cc1OC)-c1c(OC)c(OC)cc3c1C(C2)N(C)CC3 (stereo not drawn)	i	i	i	38	i	i	51
O=C(NC1CCCCC1)C(c1ccccc1F)n1c(=O)c(-c2ccco2)nc2ccccc21 (stereo not drawn)	nt	nt	nt	i	nt	i	nt
COc1cc(/C=C2\SC(=S)N(CC(=O)O)C2=O)ccc1OS(=O)(=O)c1ccc(C)cc1	i	i	i	53.7	i	i	i
Cc1ccc(S(=O)c2snnc2C)cc1 (stereo not drawn)	i	i	i	i	i	i	nt
CCCCNc1c(-c2ccc(OC)c(Sc3ccc(OC)cc3)c2)nc2ccccn12	nt	nt	i	nt	i	nt	nt
CCOc1cc(/C=N/NC(=S)Nc2ccccc2C(F)(F)F)ccc1OCC(=O)N1CCOCC1	nt	nt	i	30	i	i	i
CON=Cc1ccc(N2CCN(C(=O)c3ccc(Cl)cc3Cl)CC2)c([N+](=O)[O-])c1	i	i	nt	nt	nt	nt	nt
Cc1cc(C)nc(SCc2ccc(C(=O)O)o2)n1	i	i	i	i	i	i	nt
O=[N+]([O-])c1cc(Br)c2c(c1)CCN2	nt	nt	nt	30	nt	i	i
CCCCNS(=O)(=O)c1ccc2nc(SCC(N)=O)[nH]c2c1	i	i	i	i	i	i	nt
CC1=C(C(=O)Nc2ccc([N+](=O)[O-])cc2)C(c2cccc(C(F)(F)F)c2)NC(=S)N1c1ccccc1 (stereo not drawn)	i	i	i	31	i	i	i
COc1ccc(S(=O)(=O)N2CCOCC2)cc1NC(=O)CSc1ccccc1	i	i	i	i	i	i	nt
O=C(NC1=C(Nc2ccc(F)cc2)C(=O)c2ccccc2C1=O)c1ccc(Cl)cc1	i	i	i	35	i	i	58
